# Measurements: PubChem BioAssay (NCATS)
# Several values for one entry are separate records, joined by “and”; a condition that tells them apart may be missing. Equal entries are not always repeated. Inconclusive results are not listed. Where a call stands in place of a potency, no number is given. More than one record can exist for a structure, and the calls need not agree. A number with no mark means an inactive call. Activity calls are given as the source filed them. Calls come from the whole dose curve; as a rule, active = well fitted inhibition curve with a large enough effect; inconclusive = small, poorly fitted or top-dose-only effect; inactive = flat fitted curve, though single readings scatter.
# What was measured:
# CRL-7250 = normal cell line; assay: Cytotoxic Profiling of Annotated Libraries Using Quantitative High-Throughput Screening (AID 1296008); conditions: Five cell lines viability, CellTiter-Glo ATP luminescence, 48-72 h; max response: stronger effect = lower value; note: potency is the fitted concentration of half-maximal effect
# In short: (§1)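 Cytotoxicity was measured as CellTiter-Glo ATP luminescence, read after 10 min at room temperature. Compound treatment of the cells lasted 48 or 72 hr at 37 degrees Celsius in a qHTS format.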
# HEK293 = assay: as above; conditions: Five cell lines viability, CellTiter-Glo ATP luminescence, 48-72 h; max response: stronger effect = lower value
# In short: as §1
# HaCat [1] = assay: as above; conditions: Five cell lines viability, CellTiter-Glo ATP luminescence, 48-72 h; max response: stronger effect = lower value
# In short: as §1
# KB-3-1 = assay: as above; conditions: Five cell lines viability, CellTiter-Glo ATP luminescence, 48-72 h; max response: stronger effect = lower value
# In short: as §1
# NIH3T3 = assay: as above; conditions: Five cell lines viability, CellTiter-Glo ATP luminescence, 48-72 h; max response: stronger effect = lower value
# In short: as §1
# MCC-13 = assay: qHTS assay to identify novel small-molecules to repurpose for Merkel cell carcinoma treatment (AID 1296009); conditions: MCC and control cell lines, CellTiter-Glo viability, 72 h; series mostly up to 46 µM
# In short: (§2)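 After compound transfer in DMSO, plates were kept 72 hr at 37 degree celsius. Luminescent ATP signal from CellTiter-Glo served as viability measure, normalized against DMSO and no-cell controls.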
# MCC-26 = assay: as above; conditions: MCC and control cell lines, CellTiter-Glo viability, 72 h; series mostly up to 46 µM
# In short: as §2
# HACAT [2] = assay: as above; conditions: MCC and control cell lines, CellTiter-Glo viability, 72 h; at 44.8 µM (top of the series) unless noted
# In short: as §2
# P93_24 = assay: qHTS profiling for inhibitors of Plasmodium falciparum proliferation (AID 504749); conditions: P. falciparum in erythrocytes, SYBR Green DNA, 72 h; series mostly up to 28.7 µM
# In short: (§3)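 Three-day growth assay of blood-stage parasites in erythrocytes (0.3% parasitemia, 2.5% hematocrit) at 37 C, 5% CO2, quantified by SYBR Green DNA staining after overnight detergent lysis.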
# P94_40 = assay: as above; conditions: P. falciparum in erythrocytes, SYBR Green DNA, 72 h; series mostly up to 28.7 µM
# In short: as §3
# PAD = assay: as above; conditions: P. falciparum in erythrocytes, SYBR Green DNA, 72 h; series mostly up to 28.7 µM
# In short: as §3
# PC15 = assay: as above; conditions: P. falciparum in erythrocytes, SYBR Green DNA, 72 h; series mostly up to 28.7 µM
# In short: as §3
# PC26 = assay: as above; conditions: P. falciparum in erythrocytes, SYBR Green DNA, 72 h; series mostly up to 28.7 µM
# In short: as §3
# PC49 = assay: as above; conditions: P. falciparum in erythrocytes, SYBR Green DNA, 72 h; series mostly up to 28.7 µM
# In short: as §3
# SC27B = assay: as above; conditions: P. falciparum in erythrocytes, SYBR Green DNA, 72 h; series mostly up to 28.7 µM
# In short: as §3
# TAB109 = assay: as above; conditions: P. falciparum in erythrocytes, SYBR Green DNA, 72 h; series mostly up to 28.7 µM
# In short: as §3
# TAB113 = assay: as above; conditions: P. falciparum in erythrocytes, SYBR Green DNA, 72 h; series mostly up to 28.7 µM
# In short: as §3
# TAB165 = assay: as above; conditions: P. falciparum in erythrocytes, SYBR Green DNA, 72 h; series mostly up to 28.7 µM
# In short: as §3
# W2 = assay: as above; conditions: P. falciparum in erythrocytes, SYBR Green DNA, 72 h; series mostly up to 28.7 µM
# In short: as §3
# HEK293T = assay: qHTS assay to identify novel small-molecules to repurpose for Merkel cell carcinoma treatment (AID 1296009); conditions: MCC and control cell lines, CellTiter-Glo viability, 72 h; at 44.8 µM (top of the series)
# In short: as §2
# Note: nearly all actives have a fitted effect of over 60% in size.
smiles,measurement,setting,value
COc1ccc2c(Oc3ccc(NC(=O)c4c(C)n(CC(C)(C)O)n(-c5ccccc5)c4=O)nc3)ccnc2c1,Potency,CRL-7250,18.4 µM (active)
same,max response,CRL-7250,-5.8%
same,max response,HEK293,3.25%
same,Potency,HaCat [1],11.6 µM (active)
same,max response,HaCat [1],-3.13%
same,max response,KB-3-1,3.31%
same,Potency,NIH3T3,3.66 µM (active)
same,Potency,MCC-13,inactive
same,Potency,MCC-26,inactive
Cc1ccccc1C(C(=O)NC1CCCCC1)N(C(=O)Cn1ccnc1C)c1cccc(F)c1 (stereo not given),max response,CRL-7250,-5.16%
same,outcome,CRL-7250,inactive
same,max response,HEK293,-0.939%
same,outcome,HaCat [1],inactive
same,max response,KB-3-1,1.35% and 1.14%
same,max response,NIH3T3,-2.46% and -16.9%
same,outcome,HACAT [2],inactive
same,Potency,MCC-13,inactive
same,Potency,MCC-26,inactive
COc1ccc2cc(-c3nc(-c4ccc(S(C)=O)cc4)[nH]c3-c3ccncc3)ccc2c1 (stereo not given),max response,CRL-7250,-4.22%
same,outcome,CRL-7250,inactive
same,max response,HaCat [1],-7.74%
same,outcome,HaCat [1],inactive
same,max response,KB-3-1,4.38%
same,max response,NIH3T3,3.08%
same,outcome,HACAT [2],inactive
same,Potency,MCC-13,inactive
same,Potency,MCC-26,inactive
COc1ccc(C2CC(c3ccccc3)=NN2c2ccc(S(N)(=O)=O)cc2)cc1 (stereo not given),Potency,CRL-7250,10.5 µM (active)
same,max response,CRL-7250,-2.01%
same,max response,HaCat [1],3.54% and 1.7%
same,max response,KB-3-1,-15.8%
same,max response,NIH3T3,-14.6% and -17.5%
same,Potency,MCC-13,inactive
same,Potency,MCC-26,inactive
Cc1cnc(C(=O)O)c[n+]1[O-],outcome,P93_24,inactive
same,Potency,P94_40,inactive
same,outcome,PAD,inactive
same,outcome,PC15,inactive
same,Potency,PC26,inactive
same,outcome,PC49,inactive
same,Potency,SC27B,inactive
same,outcome,TAB109,inactive
same,Potency,TAB113,inactive
same,Potency,TAB165,inactive
same,Potency,W2,inactive
same,max response,CRL-7250,4.3%
same,outcome,HEK293,inactive
same,outcome,HaCat [1],inactive
same,max response,KB-3-1,1.54% and 2.87% and -1.62%
same,outcome,KB-3-1,inactive
same,max response,NIH3T3,-3.95%
same,outcome,HACAT [2],inactive
same,outcome,HEK293T,inactive
same,Potency,MCC-13,inactive
same,Potency,MCC-26,inactive
CNC(=O)c1ccc2cc(C3(O)CCn4cncc43)ccc2c1 (stereo not given),max response,CRL-7250,-2.53% and -8.91%
same,max response,HEK293,-5.04% and 1.96%
same,max response,HaCat [1],0.87%
same,outcome,HaCat [1],inactive
same,max response,KB-3-1,-2.71%
same,outcome,KB-3-1,inactive
same,max response,NIH3T3,3.68% and 1.07%
same,outcome,HACAT [2],inactive
same,Potency,MCC-13,inactive
same,Potency,MCC-26,inactive
O=C(O)c1cc(-c2ccccc2)nc2ccccc12,outcome,P93_24,inactive
same,Potency,P94_40,inactive
same,outcome,PAD,inactive
same,outcome,PC15,inactive
same,Potency,PC26,inactive
same,outcome,PC49,inactive
same,Potency,SC27B,inactive
same,outcome,TAB109,inactive
same,Potency,TAB113,inactive
same,Potency,TAB165,inactive
same,Potency,W2,inactive
same,max response,CRL-7250,-0.325% and 3.3% and 1.79%
same,max response,HEK293,-6.89%
same,outcome,HEK293,inactive
same,max response,HaCat [1],-15.6%
same,outcome,HaCat [1],inactive
same,max response,KB-3-1,-3.95% and -19% and 4.62%
same,max response,NIH3T3,0.25% and -0.385%
same,outcome,NIH3T3,inactive
same,outcome,HACAT [2],inactive
same,outcome,HEK293T,inactive
same,Potency,MCC-13,inactive
same,Potency,MCC-26,inactive
O=C(O)c1ccccc1C(=O)Nc1ccc(-c2ccccc2)cc1,max response,CRL-7250,4.68%
same,max response,HEK293,-10.6%
same,outcome,HaCat [1],inactive
same,max response,KB-3-1,9.98%
same,outcome,KB-3-1,inactive
same,outcome,NIH3T3,inactive
same,outcome,HACAT [2],inactive
same,Potency,MCC-13,inactive
same,Potency,MCC-26,inactive
NC(=O)c1ccc2nc(-c3ccc(Oc4ccc(Cl)cc4)cc3)[nH]c2c1,max response,CRL-7250,-25.5%
same,outcome,CRL-7250,inactive
same,max response,HaCat [1],-0.499%
same,outcome,HaCat [1],inactive
same,max response,NIH3T3,-2.72% and -4.33%
same,outcome,HACAT [2],inactive
same,Potency,MCC-13,inactive
same,Potency,MCC-26,inactive
CC(C)[C@H](CO)Nc1nc(Nc2ccc(C(=O)O)c(Cl)c2)c2ncn(C(C)C)c2n1,outcome,CRL-7250,inactive
same,max response,HEK293,1.29%
same,max response,HaCat [1],4.58%
same,outcome,HaCat [1],inactive
same,outcome,KB-3-1,inactive
same,max response,NIH3T3,-1.87%
same,outcome,NIH3T3,inactive
same,outcome,HACAT [2],inactive
same,Potency,MCC-13,inactive
COc1cc2ncnc(-n3nc(-c4ccccn4)nc3N)c2cc1OC,Potency,CRL-7250,3.55 µM (active)
same,max response,CRL-7250,-12.8%
same,outcome,HEK293,inactive
same,Potency,HaCat [1],3.17 µM (active)
same,outcome,HaCat [1],inactive
same,outcome,KB-3-1,inactive
same,max response,NIH3T3,0.54% and -22.1%
same,outcome,HACAT [2],inactive
same,outcome,HEK293T,inactive
same,Potency,MCC-13,inactive
same,Potency,MCC-26,inactive
CC(C)C(=O)Oc1ccc(CO)cc1[C@H](CCN(C(C)C)C(C)C)c1ccccc1,max response,CRL-7250,-3.71% and 3.58%
same,max response,HEK293,-22.5% and -1.3%
same,max response,HaCat [1],-23.8%
same,outcome,HaCat [1],inactive
same,max response,KB-3-1,-1.04% and 2.37%
same,max response,NIH3T3,-3.14%
same,outcome,NIH3T3,inactive
same,outcome,HACAT [2],inactive
same,Potency,MCC-13,inactive
same,Potency,MCC-26,inactive
